Data published in ChEMBL document CHEMBL3988442, “University of Dundee, Small-Polar-MMV Screening Library” (2021).
For part of these data: Measured potencies and affinities stand elsewhere.

Columns and labels:
[1] = molecular target: Protein translocase subunit SecA (Escherichia coli (strain K12)) (UniProt P10408); assay: Assay to Identify E. coli SecA ATPase Inhibitors; assay type: functional; parameters: scale not given: direction of the effect not stated beside the values; conditions: 30 µM
[2] = molecular target: T1, Ubiquitin-activating enzyme e1, putative (Leishmania donovani (strain BPK282A1)) (UniProt E9BSI1); assay: Leishmania donovani Ubiquitin Activating Enzyme (LdE1); assay type: functional; parameters: scale not given: direction of the effect not stated beside the values; conditions: 30 µM
T1 sequence (whole entry): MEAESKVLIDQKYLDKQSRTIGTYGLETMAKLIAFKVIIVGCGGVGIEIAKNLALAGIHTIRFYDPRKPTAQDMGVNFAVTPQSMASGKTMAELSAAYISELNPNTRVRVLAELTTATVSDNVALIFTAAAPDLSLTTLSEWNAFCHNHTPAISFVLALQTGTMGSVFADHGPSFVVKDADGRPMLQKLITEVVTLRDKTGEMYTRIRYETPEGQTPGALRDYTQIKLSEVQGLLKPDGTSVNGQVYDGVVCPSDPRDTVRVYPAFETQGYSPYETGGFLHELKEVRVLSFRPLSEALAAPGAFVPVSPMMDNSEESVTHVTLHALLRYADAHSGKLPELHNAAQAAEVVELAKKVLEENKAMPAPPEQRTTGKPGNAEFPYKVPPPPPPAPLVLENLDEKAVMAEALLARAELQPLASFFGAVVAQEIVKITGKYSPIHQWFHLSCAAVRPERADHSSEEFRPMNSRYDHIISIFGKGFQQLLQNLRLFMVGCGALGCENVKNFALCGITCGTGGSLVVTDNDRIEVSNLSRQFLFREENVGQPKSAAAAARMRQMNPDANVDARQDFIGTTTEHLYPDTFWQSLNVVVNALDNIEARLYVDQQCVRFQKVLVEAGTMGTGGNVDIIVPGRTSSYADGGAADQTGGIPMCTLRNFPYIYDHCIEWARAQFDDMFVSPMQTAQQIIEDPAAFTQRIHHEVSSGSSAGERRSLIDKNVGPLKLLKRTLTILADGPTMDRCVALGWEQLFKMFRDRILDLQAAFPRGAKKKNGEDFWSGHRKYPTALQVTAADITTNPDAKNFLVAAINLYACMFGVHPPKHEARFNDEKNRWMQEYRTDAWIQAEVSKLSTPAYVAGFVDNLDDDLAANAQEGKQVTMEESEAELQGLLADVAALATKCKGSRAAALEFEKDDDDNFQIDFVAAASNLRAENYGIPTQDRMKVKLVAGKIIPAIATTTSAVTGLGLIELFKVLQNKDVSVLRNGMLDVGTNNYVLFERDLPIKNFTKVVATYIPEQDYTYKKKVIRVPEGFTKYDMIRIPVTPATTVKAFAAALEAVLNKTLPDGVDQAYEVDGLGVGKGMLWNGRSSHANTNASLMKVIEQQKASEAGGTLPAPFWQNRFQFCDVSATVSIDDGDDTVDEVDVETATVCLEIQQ

[3] = molecular target: T2, Aspartate--tRNA(Asp/Asn) ligase (Mycobacterium tuberculosis (strain ATCC 25618 / H37Rv)) (UniProt P9WFW3); assay: Assay for Asp RNA synthetase-1 from Mycobacterium tuberculosis; assay type: functional; parameters: scale not given: direction of the effect not stated beside the values; conditions: 30 µM; further: in the data most compounds retested in dose-response had high values
T2 sequence (whole entry): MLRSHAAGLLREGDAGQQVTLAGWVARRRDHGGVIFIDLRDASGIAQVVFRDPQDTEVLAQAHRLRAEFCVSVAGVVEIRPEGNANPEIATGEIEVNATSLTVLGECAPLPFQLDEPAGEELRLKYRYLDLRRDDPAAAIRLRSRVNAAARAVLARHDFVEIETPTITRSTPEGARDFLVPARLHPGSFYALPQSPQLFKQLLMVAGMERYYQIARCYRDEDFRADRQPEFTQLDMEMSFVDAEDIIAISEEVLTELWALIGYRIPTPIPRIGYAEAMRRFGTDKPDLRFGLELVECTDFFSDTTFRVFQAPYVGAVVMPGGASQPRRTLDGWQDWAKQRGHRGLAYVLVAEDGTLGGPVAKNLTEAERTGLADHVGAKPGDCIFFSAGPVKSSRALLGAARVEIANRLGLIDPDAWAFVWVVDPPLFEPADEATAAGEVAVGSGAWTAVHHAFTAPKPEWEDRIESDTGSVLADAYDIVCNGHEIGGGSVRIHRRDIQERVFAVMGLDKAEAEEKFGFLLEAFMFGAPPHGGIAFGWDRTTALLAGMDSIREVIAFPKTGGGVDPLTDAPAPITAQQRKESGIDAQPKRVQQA

[4] = molecular target: AMP-activated protein kinase, AMPK (Homo sapiens) (UniProt P54646+O43741+P54619+Q9UGJ0+Q9Y478+Q13131+Q9UGI9); assay: AMP-dependent Kinase enzyme assay. An in vitro enzyme assay that detects ADP turnover that is directly proportional to AMPK activity. This uses naive AMPK that is activated during the assay with MK-8722; assay type: functional; parameters: scale not given: direction of the effect not stated beside the values; conditions: 30 µM
[5] = molecular target: Sialic acid-binding Ig-like lectin 9 (Homo sapiens) (UniProt Q9Y336); assay: Hs-Siglec9 ALPHAscreen SOP 20170721; parameters: scale not given: direction of the effect not stated beside the values; conditions: 10 µM
Trypanosoma cruzi = assay: Trypanosoma cruzi phosphomannomutase and mannose-1-phosphate guanylyltransferase assay; assay type: functional; parameters: scale not given: direction of the effect not stated beside the values; conditions: 10 µM
[6] = molecular target: T3, Arginase-2, mitochondrial (Homo sapiens) (UniProt P78540); assay: in vitro enzyme assay to detect the production of urea directly proportional to the activity of Arginase II; assay type: functional; parameters: scale not given: in the data most compounds retested in dose-response had high values
T3 sequence (whole entry): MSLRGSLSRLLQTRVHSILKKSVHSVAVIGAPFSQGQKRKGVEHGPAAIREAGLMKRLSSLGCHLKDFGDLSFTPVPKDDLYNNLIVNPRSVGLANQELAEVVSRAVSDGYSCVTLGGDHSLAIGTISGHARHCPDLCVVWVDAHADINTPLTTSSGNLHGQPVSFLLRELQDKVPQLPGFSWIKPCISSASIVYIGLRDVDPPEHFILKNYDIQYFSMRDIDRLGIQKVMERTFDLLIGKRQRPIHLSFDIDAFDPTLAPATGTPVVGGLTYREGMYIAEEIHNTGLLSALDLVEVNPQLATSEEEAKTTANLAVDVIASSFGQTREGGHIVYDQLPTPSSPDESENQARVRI

[7] = molecular target: T4, Proteasome subunit beta (Trypanosoma cruzi) (UniProt O96673); assay: Trypanosoma cruzi proteasome chymotrypsin-like activity (TcProtChymo) assay.; assay type: functional; parameters: scale not given: in the data most compounds retested in dose-response had high values; conditions: 9.37 µM
T4 sequence (whole entry): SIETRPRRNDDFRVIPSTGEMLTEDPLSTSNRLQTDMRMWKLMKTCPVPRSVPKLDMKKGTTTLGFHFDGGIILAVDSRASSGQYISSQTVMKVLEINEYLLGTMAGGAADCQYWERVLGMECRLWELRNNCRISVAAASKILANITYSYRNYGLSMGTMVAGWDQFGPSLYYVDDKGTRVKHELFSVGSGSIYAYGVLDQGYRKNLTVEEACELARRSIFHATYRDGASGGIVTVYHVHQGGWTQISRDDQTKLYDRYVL

Homo sapiens = organism: Homo sapiens; assay: To identify inhibition of the IFN signalling (Jak-Stat) pathway via expression of an eGFP reporter gene under the control of an IFN-stimulated response element (ISRE) containing MxA promoter.; assay type: functional; parameters: scale not given: direction of the effect not stated beside the values; conditions: 30 µM
[8] = molecular target: Shiga toxin 2 (Escherichia coli O157:H7) (UniProt P09385+P09386); assay: E. coli 0.157:H7 Shiga Toxin SOP - stx2 screening assay; assay type: functional; parameters: scale not given: direction of the effect not stated beside the values; conditions: 30 µM
[9] = molecular target: T5, Tyrosyl-tRNA synthetase, putative (Trypanosoma cruzi (strain CL Brener)) (UniProt Q4DSP6); assay: Trypanosoma cruzi tyrosyl tRNA synthetase (TcYRS) _High Tyrosine SOP; assay type: functional; parameters: scale not given: in the data most compounds retested in dose-response had high values; conditions: 30 µM
T5 sequence (whole entry): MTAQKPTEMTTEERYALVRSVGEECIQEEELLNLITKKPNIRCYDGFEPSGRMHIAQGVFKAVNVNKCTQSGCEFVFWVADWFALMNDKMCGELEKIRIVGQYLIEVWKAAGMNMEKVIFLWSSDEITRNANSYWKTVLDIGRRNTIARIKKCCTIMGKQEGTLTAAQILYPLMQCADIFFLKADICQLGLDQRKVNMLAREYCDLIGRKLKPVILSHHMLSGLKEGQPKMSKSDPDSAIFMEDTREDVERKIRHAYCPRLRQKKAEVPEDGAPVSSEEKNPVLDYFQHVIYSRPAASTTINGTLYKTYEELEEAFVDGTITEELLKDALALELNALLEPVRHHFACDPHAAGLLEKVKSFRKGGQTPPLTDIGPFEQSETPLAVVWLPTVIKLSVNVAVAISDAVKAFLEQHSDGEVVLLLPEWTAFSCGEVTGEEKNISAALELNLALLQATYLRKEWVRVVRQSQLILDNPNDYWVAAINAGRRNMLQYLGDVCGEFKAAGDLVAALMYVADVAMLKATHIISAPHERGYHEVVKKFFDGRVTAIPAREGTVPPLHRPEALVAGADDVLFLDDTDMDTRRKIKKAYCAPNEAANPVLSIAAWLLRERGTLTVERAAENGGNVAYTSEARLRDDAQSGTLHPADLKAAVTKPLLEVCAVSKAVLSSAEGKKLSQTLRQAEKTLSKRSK

[10] = molecular target: T5, Tyrosyl-tRNA synthetase, putative (Trypanosoma cruzi (strain CL Brener)); assay: Trypanosoma cruzi tyrosyl tRNA synthetase (TcYRS) SOP; assay type: functional; parameters: scale not given: direction of the effect not stated beside the values; conditions: 30 µM
[11] = molecular target: Chromo domain-containing protein 1 (Saccharomyces cerevisiae (strain ATCC 204508 / S288c) (Baker's yeast)) (UniProt P32657); assay: ScCHD-1 Enzyme Inhibition Assay; assay type: functional; parameters: scale not given: in the data most compounds retested in dose-response had high values; conditions: 30 µM
[12] = molecular target: T6, Methionyl-tRNA synthetase, putative (Leishmania donovani (strain BPK282A1)) (UniProt E9BF75); assay: Leishmania donovani Methionine tRNA synthetase (LdMetRS):v7. Dose response assay; assay type: functional; parameters: conc 80 nM, time 150 minutes
T6 sequence (whole entry): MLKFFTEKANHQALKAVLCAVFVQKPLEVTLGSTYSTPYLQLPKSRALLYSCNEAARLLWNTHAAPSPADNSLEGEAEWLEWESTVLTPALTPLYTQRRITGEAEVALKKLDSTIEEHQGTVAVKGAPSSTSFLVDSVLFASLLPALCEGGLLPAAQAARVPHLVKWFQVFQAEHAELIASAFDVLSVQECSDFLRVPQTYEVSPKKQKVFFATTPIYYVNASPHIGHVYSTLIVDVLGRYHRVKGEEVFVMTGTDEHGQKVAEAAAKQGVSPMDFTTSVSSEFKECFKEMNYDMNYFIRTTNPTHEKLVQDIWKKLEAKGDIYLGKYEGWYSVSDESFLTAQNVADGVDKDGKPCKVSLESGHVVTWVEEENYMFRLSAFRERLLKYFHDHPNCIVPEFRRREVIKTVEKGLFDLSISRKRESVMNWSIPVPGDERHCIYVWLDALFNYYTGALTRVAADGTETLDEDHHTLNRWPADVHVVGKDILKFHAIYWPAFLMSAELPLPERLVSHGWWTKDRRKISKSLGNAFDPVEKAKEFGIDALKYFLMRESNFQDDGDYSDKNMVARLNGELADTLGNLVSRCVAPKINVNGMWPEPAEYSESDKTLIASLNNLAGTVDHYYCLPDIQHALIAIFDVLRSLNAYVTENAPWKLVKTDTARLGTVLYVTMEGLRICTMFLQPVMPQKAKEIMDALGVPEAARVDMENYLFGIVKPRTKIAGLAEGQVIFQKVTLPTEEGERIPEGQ

Chromo domain-containing protein 1 (Saccharomyces cerevisiae (strain ATCC 204508 / S288c) (Baker's yeast)), sequence (P32657 whole entry, the tested form may be a part): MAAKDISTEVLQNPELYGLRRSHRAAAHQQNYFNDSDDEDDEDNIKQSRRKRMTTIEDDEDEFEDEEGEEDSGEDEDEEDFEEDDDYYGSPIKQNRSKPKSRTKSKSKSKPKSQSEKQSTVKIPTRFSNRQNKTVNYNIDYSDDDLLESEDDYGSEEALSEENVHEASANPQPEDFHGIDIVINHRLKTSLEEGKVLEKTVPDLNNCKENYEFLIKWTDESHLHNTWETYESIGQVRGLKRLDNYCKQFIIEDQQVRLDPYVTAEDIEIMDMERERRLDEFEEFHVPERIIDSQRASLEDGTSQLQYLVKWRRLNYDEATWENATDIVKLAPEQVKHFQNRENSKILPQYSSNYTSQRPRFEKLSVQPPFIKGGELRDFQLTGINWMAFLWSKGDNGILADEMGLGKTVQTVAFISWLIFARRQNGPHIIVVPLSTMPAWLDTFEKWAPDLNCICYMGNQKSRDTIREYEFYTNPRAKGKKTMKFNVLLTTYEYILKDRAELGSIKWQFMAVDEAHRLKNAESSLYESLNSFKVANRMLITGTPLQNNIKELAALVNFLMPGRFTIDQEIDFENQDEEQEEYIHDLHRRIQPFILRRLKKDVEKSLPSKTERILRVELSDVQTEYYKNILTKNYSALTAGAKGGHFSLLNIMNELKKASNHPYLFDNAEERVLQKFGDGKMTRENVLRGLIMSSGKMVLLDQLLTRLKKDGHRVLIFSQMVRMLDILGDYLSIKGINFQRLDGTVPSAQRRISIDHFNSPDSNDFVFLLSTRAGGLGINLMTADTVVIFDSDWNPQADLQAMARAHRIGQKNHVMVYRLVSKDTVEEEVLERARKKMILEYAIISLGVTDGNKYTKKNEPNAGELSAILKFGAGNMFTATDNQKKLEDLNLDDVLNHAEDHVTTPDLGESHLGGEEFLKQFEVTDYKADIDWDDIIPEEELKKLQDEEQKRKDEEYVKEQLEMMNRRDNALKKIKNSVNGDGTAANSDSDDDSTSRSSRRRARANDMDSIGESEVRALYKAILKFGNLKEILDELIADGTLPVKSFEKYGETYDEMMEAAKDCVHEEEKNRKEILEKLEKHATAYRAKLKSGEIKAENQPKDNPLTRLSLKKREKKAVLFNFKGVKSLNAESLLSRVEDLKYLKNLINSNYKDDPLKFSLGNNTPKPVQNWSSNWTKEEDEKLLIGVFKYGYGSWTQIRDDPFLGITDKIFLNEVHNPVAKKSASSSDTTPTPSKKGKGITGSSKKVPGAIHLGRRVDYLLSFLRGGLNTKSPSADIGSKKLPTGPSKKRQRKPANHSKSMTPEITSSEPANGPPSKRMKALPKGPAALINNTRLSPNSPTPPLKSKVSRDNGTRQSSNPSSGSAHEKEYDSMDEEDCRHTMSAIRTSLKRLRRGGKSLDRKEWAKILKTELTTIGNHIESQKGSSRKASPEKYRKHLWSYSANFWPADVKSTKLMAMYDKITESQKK
Protein translocase subunit SecA (Escherichia coli (strain K12)), sequence (P10408 whole entry): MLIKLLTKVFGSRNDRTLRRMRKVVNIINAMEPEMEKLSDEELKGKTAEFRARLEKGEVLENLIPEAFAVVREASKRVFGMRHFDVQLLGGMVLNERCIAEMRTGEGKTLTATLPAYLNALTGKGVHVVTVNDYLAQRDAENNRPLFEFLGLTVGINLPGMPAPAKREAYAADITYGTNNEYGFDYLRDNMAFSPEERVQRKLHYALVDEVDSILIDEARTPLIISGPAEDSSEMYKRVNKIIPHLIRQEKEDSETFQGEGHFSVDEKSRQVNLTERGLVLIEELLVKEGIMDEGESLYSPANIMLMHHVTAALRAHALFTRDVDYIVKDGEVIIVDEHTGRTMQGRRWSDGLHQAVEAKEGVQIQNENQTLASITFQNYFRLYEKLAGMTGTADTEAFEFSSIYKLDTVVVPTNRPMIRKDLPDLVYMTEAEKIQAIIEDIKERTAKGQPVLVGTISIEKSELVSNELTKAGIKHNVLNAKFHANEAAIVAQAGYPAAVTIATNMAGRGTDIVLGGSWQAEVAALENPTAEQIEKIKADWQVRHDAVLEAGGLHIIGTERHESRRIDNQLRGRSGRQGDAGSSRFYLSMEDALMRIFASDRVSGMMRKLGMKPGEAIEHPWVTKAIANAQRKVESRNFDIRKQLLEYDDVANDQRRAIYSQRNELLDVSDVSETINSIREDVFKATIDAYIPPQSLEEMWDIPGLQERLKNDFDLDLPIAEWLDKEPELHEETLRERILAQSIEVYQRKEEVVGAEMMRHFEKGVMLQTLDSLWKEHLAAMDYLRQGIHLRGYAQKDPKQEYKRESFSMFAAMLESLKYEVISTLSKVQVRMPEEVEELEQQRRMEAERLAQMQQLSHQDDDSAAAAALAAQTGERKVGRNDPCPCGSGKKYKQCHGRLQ
Sialic acid-binding Ig-like lectin 9 (Homo sapiens), sequence (Q9Y336 whole entry): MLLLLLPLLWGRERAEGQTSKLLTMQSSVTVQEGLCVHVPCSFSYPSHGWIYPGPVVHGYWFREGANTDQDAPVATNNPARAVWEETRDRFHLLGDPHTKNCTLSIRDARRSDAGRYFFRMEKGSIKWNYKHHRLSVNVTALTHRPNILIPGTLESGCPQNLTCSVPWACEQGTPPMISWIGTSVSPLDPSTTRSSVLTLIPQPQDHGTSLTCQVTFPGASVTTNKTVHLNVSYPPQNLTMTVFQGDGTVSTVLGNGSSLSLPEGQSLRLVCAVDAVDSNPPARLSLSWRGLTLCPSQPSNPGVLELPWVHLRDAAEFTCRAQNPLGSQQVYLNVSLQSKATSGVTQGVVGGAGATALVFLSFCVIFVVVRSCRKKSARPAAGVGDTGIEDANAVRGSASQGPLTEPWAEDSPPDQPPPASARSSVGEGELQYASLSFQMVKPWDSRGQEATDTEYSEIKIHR

Compound	Percent Effect [1] [%]	Percent Effect [2] [%]	Percent Effect [3] [%]	Percent Effect [4] [%]	Percent Effect [5] [%]	Percent Effect (Trypanosoma cruzi) [%]	Percent Effect ([6]; 33.3 µM) [%]	Percent Effect [7] [%]	Percent Effect (Homo sapiens) [%]	Percent Effect [8] [%]	Percent Effect [9] [%]	Percent Effect [10] [%]	Percent Effect [11] [%]	PXC50 ([12]; MAX_EFFECT 10.18276762)	PXC50 ([12]; MAX_EFFECT 10.96605744)	PXC50 ([12]; MAX_EFFECT 28.46347607)	PXC50 ([12]; MAX_EFFECT 29.26208651)	Percent Effect ([6]; 30 µM) [%]
Cc1nc(N(C)C)nc2c1COCC21CCN(CC2CC2)C1 (configuration not stated)	-3.83	-8.11	3.96	-0.232	1.53	-5.86	1.25	7.18	4.17	-14.2	6.93	6.1	-5.03	–	–	–	–	–
O=C1[C@H]2CN(CC3CC3)C[C@H]2CN1c1ccsc1	-6.19	-2.7	1.21	4.91	-3.17	-2.44	-1.59	6.27	-11.2	-5.46	3.24	0	5.84	–	–	–	–	–
Cc1cc(C(F)(F)F)nc(N2CCN3CCCC3C2)n1 (configuration not stated)	–	–	–	–	–	–	–	–	–	–	–	–	–	< 4	< 4	–	–	–
c1ccc(CO[C@H]2CO[C@@]3(CCN(Cc4ccoc4)C3)C2)nc1	-1.82	14.7	2.15	3.34	5.22	-1.38	-7.57	10.2	-27.8	-30.9	-1.06	12.8	-9.15	–	–	–	–	–
Cc1nc(N2CCN(C(=O)C(C)C)CC2)c2c3c(sc2n1)CC(C)CC3 (configuration not stated)	–	–	–	–	–	–	–	–	–	–	–	–	–	–	–	< 4	< 4	–
O=C1CSC(c2ccc(O)c(Cl)c2)c2c(n(C3CCOCC3)[nH]c2=O)N1 (configuration not stated)	-3.7	20	-0.726	0.0426	4.6	2.36	-14.3	8.87	8.4	-12.7	9.52	17.9	-15.1	–	–	–	–	4.87
